Results reported in PubChem BioAssay (NCATS).
Inconclusive results are not listed. A call without a number means that no potency is given here. A number with no mark means an inactive call. Active and inactive are the calls of the source. Unless noted, calls follow the shape of the full dose curve.

What was measured:
[1] = qHTS for Inhibitors of the Functional Ribonucleoprotein Complex (vRNP) of Lassa (LASV) Arenavirus: LASV Primary Screen - GLuc reporter signal (AID 1347082; calls by dose curve; tested in HEK293 reporter line; also: nearly all actives have a fitted effect of over 60% in size)
[2] = qHTS for Inhibitors of the Functional Ribonucleoprotein Complex (vRNP) of Lassa (LASV) Arenavirus: Viability assay - alamar blue signal for LASV Primary Screen (AID 1347083; calls by dose curve; tested in HEK293 reporter line; also: nearly all actives have a fitted effect of over 80% in size)
[3] = qHTS for Inhibitors of the Functional Ribonucleoprotein Complex (vRNP) of Lymphocytic Choriomeningitis Arenaviruses (LCMV): Viability assay - alamar blue signal for LCMV Primary Screen (AID 1347085; calls by dose curve; tested in HEK293 reporter line; also: nearly all actives have a fitted effect of over 80% in size)
[4] = biological target: Nucleoprotein (Lymphocytic choriomeningitis virus (strain Armstrong)) (UniProt P09992); test: qHTS for Inhibitors of the Functional Ribonucleoprotein Complex (vRNP) of Lymphocytic Choriomeningitis Arenaviruses (LCMV): LCMV Primary Screen - GLuc reporter signal (AID 1347086); also: nearly all actives have a fitted effect of over 70% in size
Potency is read from the fitted curve at half-maximal effect.

Sequence of Nucleoprotein (Lymphocytic choriomeningitis virus (strain Armstrong)) (P09992 whole entry, looked up): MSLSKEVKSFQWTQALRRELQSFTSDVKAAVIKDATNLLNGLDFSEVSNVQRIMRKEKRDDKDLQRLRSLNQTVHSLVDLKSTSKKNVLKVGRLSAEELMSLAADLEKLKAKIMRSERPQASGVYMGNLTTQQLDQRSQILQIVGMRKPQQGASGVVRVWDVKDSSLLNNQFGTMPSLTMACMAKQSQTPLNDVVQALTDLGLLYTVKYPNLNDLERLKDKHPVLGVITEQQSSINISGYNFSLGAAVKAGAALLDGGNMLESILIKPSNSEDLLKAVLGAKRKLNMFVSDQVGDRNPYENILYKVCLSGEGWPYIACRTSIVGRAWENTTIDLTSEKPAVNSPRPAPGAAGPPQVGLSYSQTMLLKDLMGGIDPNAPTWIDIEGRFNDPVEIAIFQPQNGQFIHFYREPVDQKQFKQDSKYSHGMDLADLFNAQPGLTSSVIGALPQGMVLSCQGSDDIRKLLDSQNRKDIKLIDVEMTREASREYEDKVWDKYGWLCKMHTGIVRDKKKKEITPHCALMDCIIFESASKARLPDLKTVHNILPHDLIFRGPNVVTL

| Structure (SMILES) | Potency [1] | Potency [2] | Potency [3] | Potency [4] |
| --- | --- | --- | --- | --- |
| CC(=O)c1c(O)cc(O)cc1O | inactive | inactive | inactive | inactive |
| COC1[C@@H](O[C@@H]2O[C@H](C)[C@@H](O[C@H]3C[C@@](C)(O)[C@H](OC(=O)CC(C)C)[C@H](C)O3)[C@H](N(C)C)[C@H]2O)[C@@H](CC=O)C[C@@H](C)[C@@H](O)/C=C/C=C/C[C@@H](C)OC(=O)C[C@H]1OC(C)=O (some centres not stated) | inactive | inactive | inactive | inactive |
| C[C@]12CCC3C(C[C@@H](O)[C@H]4C[C@@H](O)CC[C@]34C)C1CC[C@@H]2O (some centres not stated) | inactive | inactive | inactive | inactive |
| CCCCCCCCCCCCCCCCCCCCCCCCCCCCCC | inactive | inactive | inactive | inactive |
| COC(=O)c1nccc2c1[nH]c1ccccc12 | inactive | inactive | inactive | inactive |
| C#C[C@]1(O)CC[C@@H]2[C@@H]3CCC4=CC(=O)CC[C@@H]4[C@H]3CC[C@@]21CC | inactive | inactive | inactive | inactive |
| COc1ccc2c(=O)cc(-c3ccccc3)n(C)c2c1 | inactive | inactive | inactive | inactive |
| CCC(C)C(=O)OCCc1ccccc1 (configuration not stated) | inactive | inactive | inactive | inactive |
| CC1(C)C=Cc2c(ccc(C(=O)/C=C/c3ccccc3)c2O)O1 | inactive | inactive | inactive | inactive |
| CC(C)CCCCCCCCCCCCC(=O)NCC(=O)NC1C(O)C(O)C(Nc2ncnc3nc[nH]c23)OC1C(O)CO (configuration not stated) | inactive | inactive | inactive | inactive |
| C[C@@H]1CC[C@@]23COC(=O)C2=CCC[C@@H]3[C@@]1(C)CC/C(=C/CO)CO | inactive | inactive | inactive | inactive |
| O=c1cc(-c2ccc(O)c(O)c2)oc2ccccc12 | inactive | inactive | inactive | inactive |
| COc1cc2cc(Oc3ccc4ccc(=O)oc4c3)c(=O)oc2cc1OC(C)=O | inactive | inactive | inactive | inactive |
| C/C=C(/C)C(=O)O[C@@H]1c2cc3c(c4c2[C@@]2(CO4)C(=O)C(OC)=C(OC)C=C2C[C@@H](C)[C@H]1C)OCO3 | inactive | inactive | inactive | inactive |
| CC(C)=CCc1c(O)cc2c(c1O)C(=O)CC(c1ccccc1)O2 (configuration not stated) | inactive | inactive | inactive | inactive |
| CCC(=O)Nc1ccccc1 | inactive | inactive | inactive | inactive |
| COc1ccc(COC(C)=O)cc1 | inactive | inactive | inactive | inactive |
| CN(CC=CC#CC(C)(C)C)Cc1cccc2ccccc12 | inactive | inactive | inactive | inactive |
| O=c1[nH]c(=S)[nH]c(-c2ccccc2)c1Cc1c(O)ccc2ccccc12 | inactive | inactive | inactive | inactive |

| Structure (SMILES) | Potency [1] | Potency [2] | Potency [3] | Potency [4] |
| --- | --- | --- | --- | --- |
| CC1=CCC[C@H]2[C@H](C1)C(=O)C[C@@H](C)[C@]2(C)CC/C(=C/CO)CO | inactive | inactive | inactive | inactive |
| CC1=CC(=O)O[C@@H]1[C@@]1(C)C[C@H]2OC(=O)C[C@H]3[C@@H](C)C(=O)C(O)=C1[C@@]23CO | inactive | inactive | inactive | inactive |
| CC(C)C/C=C(\C=O)c1ccccc1 | inactive | inactive | inactive | inactive |
| Cc1c(O)ccoc1=O | inactive | inactive | inactive | inactive |
| C/C=C(\C)C(=O)O[C@@H]([C@H](O)c1cc2ccc(=O)oc2cc1OC)C(C)(C)O | inactive | inactive | inactive | inactive |
| CCOC(=O)c1ccccc1 | inactive | inactive | inactive | inactive |
| COC(=O)N1c2ccccc2C23[C@@H]4CN5CCC[C@]6(CCC12C(O)(C6)C4=O)[C@H]53 | inactive | inactive | inactive | inactive |
| COc1cc2c(cc1OC)[C@@H]1Cc3cc4c(cc3[C@H](C2)N1C)OCO4 | inactive | inactive | inactive | inactive |
| Cc1coc2c1C(=O)C(=O)c1c-2ccc2c(C)cccc12 | inactive | inactive | inactive | inactive |
| CC(=O)Oc1ccc2c(=O)c(-c3ccccc3)c(C)oc2c1 | inactive | inactive | inactive | inactive |
| Cc1cnnc2ccccc12 | inactive | inactive | inactive | inactive |
| O=C(O)[C@H]1O[C@H](Oc2cc3oc(-c4ccccc4)cc(=O)c3c(O)c2O)[C@H](O)[C@@H](O)[C@H]1O | inactive | inactive | inactive | inactive |
| COC(=O)C1=CO[C@@H](C)[C@@H]2CN3CCc4c([nH]c5ccccc45)[C@@H]3C[C@H]12 | inactive | inactive | inactive | inactive |
| COc1c(C(=O)/C=C/c2ccccc2)ccc2c1C=CC(C)(C)O2 | inactive | inactive | inactive | inactive |
| CC1(C)C[C@H]2C3=CCC4[C@@]5(C)CC[C@H](O)[C@](C)(CO)C5CC[C@@]4(C)[C@]3(C)C[C@H]3O[C@@H]1[C@H](O)[C@]32CO (some centres not stated) | inactive | inactive | inactive | inactive |
| CC(=O)C1CCC2C3CCC4=CC(=O)C=CC4(C)C3C(=O)CC12C (configuration not stated) | inactive | inactive | inactive | inactive |
| c1csc(-c2ccc(-c3cccs3)s2)c1 | inactive | inactive | inactive | inactive |
| COc1c(C)c2c(c(O)c1CC=C(C)CCC(=O)O)C(=O)OC2 | 6.11 µM (active) | 3.85 µM (active) | 13.7 µM (active) | 7.69 µM (active) |
| COc1ccc([C@@H]2CC(=O)c3c(O)cc(O[C@@H]4O[C@H](CO)[C@@H](O)[C@H](O)[C@H]4O[C@@H]4O[C@@H](C)[C@H](O)[C@@H](O)[C@H]4O)cc3O2)cc1 | inactive | inactive | inactive | inactive |
